Results filed as inconclusive are left out. Unmarked numbers belong to inactive results. The source made the active and inactive calls. Calls come from the whole dose curve.
Assay: qHTS assay for small molecule agonists of the antioxidant response element (ARE) signaling pathway - cell viability counter screen (AID 743203); note: nearly all actives have a fitted effect of over 55% in size
Conditions: ARE-bla HepG2 viability, CellTiter-Glo luminescence, 16 h; series mostly up to 73.3 µM; viability change, negative = cytotoxic: at the top concentration
Source text: National Center for Advancing Translational Sciences [NCATS]
NIH Chemical Genomics Center [NCGC]
U.S. Environmental Protection Agency [EPA]
National Institutes of Environmental Health Sciences [NIEHS]
National Toxicology Program [NTP]
U.S. Food and Drug Administration [FDA]
Oxidative stress has been implicated in the pathogenesis of a variety of diseases ranging from cancer to neurodegeneration. The antioxidant response element (ARE) signaling pathway plays an important role in the amelioration of oxidative stress. The CellSensor ARE-bla HepG2 cell line (Invitrogen) can be used for analyzing the Nrf2/antioxidant response signaling pathway. Nrf2 (NF-E2-related factor 2) and Nrf1 are transcription factors that bind to AREs and activate these genes. The CellSensor ARE-bla Hep G2 cell line contains a beta-lactamase reporter gene under control of the Antioxidant Response Element (ARE) stably integrated into HepG2 cells. The activation of the report gene under culture conditions can be detected by fluorescence intensity. This cell line has been used to screen the Tox21 10K compound library to identify agonists that induce oxidative stress. The cytotoxicity of the Tox21 compound library against the ARE-bla cell line was tested in parallel by measuring the cell viability using CellTiter-Glo assay (Promega, Madison, WI) in the same wells.
Tox21 Assay Protocol Summary:
ARE-bla HepG2 cells were dispensed at 2,000 cells/5 ul/well in 1536-well white wall/solid bottom plates using a Multidrop Combi (ThermoFisher Scientific, Waltham, MA) dispenser. After the assay plates were incubated at 37C/5% CO2 for 5 hrs, 23 nL of compounds dissolved in DMSO, positive controls or DMSO only was transferred to the assay plate by a pintool work station (Kalypsys, San Diego, CA). The plates were incubated at 37C/5% CO2 for 16 hrs, followed by addition of 4 ul/well of CellTiter-Glo reagent into the assay plates using a Flying Reagent Dispenser (Aurora Discovery, San Diego, CA). After 30 min incubation at room temperature, the luminescence intensity in the assay plates was measured using a ViewLux (PerkinElmer, Shelton, CT) plate reader.
% is set by controls: 0 for no effect and ±100 for the full control effect; potency is the fitted concentration of half-maximal effect.

| Compound | viability change, negative = cytotoxic | Potency |
| --- | --- | --- |
| CCOC(OCC)OCC | 8.4% | – |
| O=C1c2ccccc2C(=O)c2c1ccc(O)c2O | -2.4% | – |
| CC1=C(C)C(=O)C(C(CCCCCC(=O)O)c2ccccc2)=C(C)C1=O (stereo not given) | -2.64% | – |
| CCCCCCCCCCCCCCCCC(=O)O | -2.79% | – |
| CCC(CC)C(=O)O | 7.42% | – |
| CC(C)CCCCCCCOC(=O)c1ccc(C(=O)OCCCCCCCC(C)C)c(C(=O)OCCCCCCCC(C)C)c1 | -12.6% | – |
| Cc1cc(SC2=C(O)C[C@@](CCc3ccc(N)cc3)(C(C)C)OC2=O)c(C(C)(C)C)cc1CO | 7.43% | – |
| O=[N+]([O-])c1cccc(I)c1 | 8.44% | – |
| COc1ccc(C(=O)c2ccc(C)cc2)c(O)c1 | -6.51% [at 94.8 µM] | – |
| c1ccc(CN(Cc2ccccc2)Cc2ccccc2)cc1 | -16% | – |
| O=C(O)c1ccc(O)c(O)c1 | 0.664% | – |
| Cc1ccc2c(Cl)cc(Cl)c(O)c2n1 | 1.06% | – |
| CC1(C)CC(=O)CC(C)(C)N1 | 1.42% | – |
| N#Cc1ccc(CC(=O)c2cccc(C(F)(F)F)c2)cc1 | -1.53% | – |
| CCCCOC(=O)CC#N | -12.3% [at 94.8 µM] | – |
| CO[C@@H]1[C@@H](O[C@@H]2O[C@H](C)[C@@H](O[C@H]3C[C@@](C)(O)[C@@H](O)[C@H](C)O3)[C@H](N(C)C)[C@H]2O)[C@@H](CC=O)C[C@@H](C)[C@@H](O[C@@H]2CC[C@H](N(C)C)[C@@H](C)O2)/C=C/C=C/C[C@@H](C)OC(=O)C[C@H]1OC(C)=O | 0.794% | – |
| CCOc1cc(OCC)c(C(C)=O)cc1OCC | 3.91% | – |
| Cc1nc(C)c(C)nc1C | -8.87% | – |
| CCCCCCCCOCCCN | – | 54.5 µM (active) |
| N#CCCCC(C#N)CCC#N (stereo not given) | -9.94% | – |

| Compound | viability change, negative = cytotoxic | Potency |
| --- | --- | --- |
| CC(C(=O)O)c1ccc(/C=C2\CCCCC2=O)cc1 (stereo not given) | 15.1% | – |
| CC(=O)OCC(=O)[C@@]1(O)CC[C@H]2[C@@H]3CCC4=CC(=O)C=C[C@]4(C)[C@@]3(F)[C@@H](O)C[C@@]21C | 2.79% | – |
| C/C(=C(\CCO)SS/C(CCO)=C(\C)N(C=O)Cc1cnc(C)nc1N)N(C=O)Cc1cnc(C)nc1N | 9.2% | – |
| O=C(O)c1ccccc1-n1cc(C(=O)O)c(=O)c2cc(Nc3c(F)cc(F)cc3Cl)c(Cl)cc21 | 0.943% | – |
| COc1ccc(C(=O)Nc2ccccc2)cc1[N+](=O)[O-] | 3.82% [at 94.8 µM] | – |
| CC[C@H](NC(C)C)[C@H](O)c1ccc(O)c2[nH]c(=O)ccc12 | 7.26% | – |
| COC(=O)C(C)(C)C | 5.85% [at 94.8 µM] | – |
| O=C(C1CCCCC1)N1CC(=O)N2CCCc3ccccc3C2C1 (stereo not given) | 6.87% | – |
| O=S(=O)(O)c1cc(Cl)c(Cl)cc1Cl | -7.49% | – |
| CCCCCCCCCCCC(=O)OCC | 8.1% | – |
| CC1=CC(=C(c2ccc(N)cc2)c2ccc(N)cc2)C=CC1=N | -12.3% [at 8.36 µM] | – |
| CC(O)CN (stereo not given) | 9.89% | – |
| CC(C)CC(C)(C)C | 10.1% [at 94.8 µM] | – |
| CC(C)C/C=C(\C=O)c1ccccc1 | 5.62% | – |
| CC(=O)Nc1ccn(C2COC(COC(=O)c3ccccc3)O2)c(=O)n1 (stereo not given) | -0.421% | – |
| Cc1cc(N)n(-c2ccccc2)n1 | -3.34% | – |
| CCOC(=O)CC(O)(CC(=O)OCC)C(=O)OCC | -1.17% | – |
| CCC(C)CCCC(C)(C)O (stereo not given) | -6.97% | – |
| OCCc1ccncc1 | -15.1% | – |
| CO[C@@H]1COCC[C@@H]1N[C@@H]1CC[C@@](C(=O)N2CCc3ncc(C(F)(F)F)cc3C2)(C(C)C)C1 | -2.95% | – |
